Usually inhibition stands for the relative decrease from the control value, in per cent.

“And” between values parts separate entries of the source, which are not always exact repeats. Equal values may be shown once. The whole screen tested about 110,000 compounds, of which about 190 (0.17%) were called active. This is one part of a sample in which actives are shown more often than they occur. Rule as the data show it: active = inhibition above about 50%; inactive = the rest. Measured potencies and affinities stand elsewhere. Where a structure was tested more than once in an assay, its records may differ in their call.

Chain of Dual specificity protein phosphatase 6 (Rattus norvegicus) (Q64346 whole entry, looked up): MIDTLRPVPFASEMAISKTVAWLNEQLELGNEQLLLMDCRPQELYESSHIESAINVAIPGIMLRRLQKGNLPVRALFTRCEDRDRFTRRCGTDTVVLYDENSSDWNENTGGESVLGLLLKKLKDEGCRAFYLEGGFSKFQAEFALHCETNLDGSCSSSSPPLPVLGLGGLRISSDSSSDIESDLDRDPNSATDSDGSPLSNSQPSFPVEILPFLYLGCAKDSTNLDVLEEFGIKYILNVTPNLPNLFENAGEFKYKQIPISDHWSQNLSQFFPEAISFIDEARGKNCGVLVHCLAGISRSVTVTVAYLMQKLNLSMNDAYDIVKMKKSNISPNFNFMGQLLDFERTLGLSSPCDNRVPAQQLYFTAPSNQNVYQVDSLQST

The assay addresses Dual specificity protein phosphatase 6 (Rattus norvegicus) (UniProt Q64346). Nature of the assay: inhibition of rat DUSP6 enzyme activity – biochemical, in vitro, primary screen (AID 425).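 Also: plate controls were vehicle for no effect and reference inhibitor for full effect.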 To be noted: recombinant MKP-3 phosphatase activity, fluorescence; at 20 µM; stronger effect = higher value.
`Cc1nonc1NC(=O)Nc1cccnc1`: the inhibition was -4.7% (inactive).
Then `Cc1c(Cl)cccc1N=C1NC(=O)/C(=C/c2ccc(OC(C)C)cc2)S1`, with 3.5% (inactive); and `Cc1ccc(C)n1-c1ccc(O)c(C(=O)O)c1`, with 100% (active).
Then `Oc1[nH]c2ccccc2c1N=Nc1nc(-c2ccccc2)c2cc(Br)ccc2n1`, with 12% (inactive).
With `Oc1ccccc1/C=N/Nc1cc(N2CCCCC2)nc(N2CCCCC2)n1`, the inhibition was -0.5% (inactive).
Then `CC(=O)NC1=C(Cl)C(=O)c2ccccc2C1=O`, with 106% (active); and `COc1ccc(OC)c(/C=c2\sc3nc(-c4cccs4)nn3c2=O)c1`, with 0.4% (inactive); and `Cc1cc(Br)cc(C)c1NC(=O)c1ccc2c(c1)OCCO2`, with 82.6% (active).
Then `O=C1NN(c2ccccc2)C(=O)/C1=C/c1ccc(-c2ccccc2)o1`, with 7.9% (inactive); and `COc1ccc(-n2c(O)c(/C=C3\C=CC=N3)c(=O)[nH]c2=O)cc1`, with 2.1% (inactive).
Then `O=C1NC(=S)N/C1=C\c1ccc(-c2cc([N+](=O)[O-])ccc2Br)o1`, with 50% (active).
Take `COc1ccc(C(=O)NCCn2ccc3ccccc32)cc1OC`: the inhibition was -4.9% (inactive).
On to `Brc1cccc(CN2CCN(C3CCN(Cc4ccccc4)CC3)CC2)c1`, for which the inhibition is 3.4% (inactive).
Then `COc1cc(/C=C2\NC(=S)NC2=O)ccc1OC(=O)C12CC3CC(CC(C3)C1)C2`, with -2.6% (inactive).
Then `Cc1ccc(OCC(=O)N/N=C\c2ccc(-c3ccc([N+](=O)[O-])cc3)o2)cc1`, with -0.5% (inactive); and `O=S(=O)(O)c1cccc2c(N=Cc3cc(Cl)cc(Cl)c3O)cccc12`, with 0.7% (inactive).
For the compound `CNS(=O)(=O)c1cc(O)c2c(S(=O)(=O)NC)cccc2c1`, the inhibition is 6% (inactive).
In the case of `CCOC(=O)Cc1csc(NC(=O)CN(C)S(=O)(=O)c2cccc3cccnc23)n1`, the inhibition was -9.4% (inactive).
Then `COc1ccc(Cc2nnc(SCC(=O)N3CCN(c4ccccc4)CC3)o2)cc1`, with -9.3% (inactive); and `COc1ccc(C2(O)CC3CCC(C2)N3c2cc(C)nc(-c3ccccc3)n2)cc1` (stereo not given), with 7.5% (inactive).
Then `CN(C)S(=O)(=O)c1cc(C(=O)NCC2CCCO2)c(Cl)cc1Cl` (stereo not given), with -1.6% (inactive); and `COc1ccccc1/C=C1/C(=O)NC(=O)N(c2ccccc2OC)C1=O`, with -1.2% (inactive); and `CC(C)N(Cc1nc(-c2ccccc2)no1)C(=O)Cc1ccccc1`, with -1.5% (inactive).
Then `CCC(C)(C)NC(=O)C1CCN(c2nc(C)cc(C)n2)CC1`, with -18.2% (inactive).
For the compound `O=C(O/N=C1/CCCc2c1sc1nc3n(c(=O)c21)CCCCC3)c1ccc([N+](=O)[O-])cc1`, the inhibition was -4.1% (inactive).
Take `Oc1cccc(C=Nc2ccc(Cl)c(Cl)c2)c1`: the inhibition was -1.5% (inactive).
Turning to `C=CCN1C(=O)/C(=C/c2ccc(Cl)cc2)C(=O)NC1=S`, the inhibition was 1.8% (inactive).
Then `O=C1NC(=O)/C(=C\c2ccc(-c3ccc(C(=O)O)cc3)o2)S1`, with 2.5% (inactive); and `COc1ccc(/C=C2\SC(=O)N(CC(=O)Nc3nccs3)C2=O)cc1OC`, with 0% (inactive).
As to `O=[N+]([O-])c1ccc(C=Nc2ccc(Br)c(Cl)c2)s1`, the inhibition was -1.9% (inactive).
Then `C=CCN1C(=O)NC(=O)/C(=C\c2ccc(OCc3ccc(Cl)cc3)c(OC)c2)C1=O`, with 5.1% (inactive); and `O=C(Nc1ccc(Cl)c(-c2nc3ccccc3[nH]2)c1)c1cc2ccccc2o1`, with 5% (inactive).
Then `CCc1ccccc1OCCN(CC)CC`, with 1.4% (inactive); and `CC1=CC(=O)C=C/C1=N\OS(=O)(=O)c1ccccc1`, with 8.7% (inactive); and `Cc1ccc(-c2nc(CS(=O)CC(=O)NCCC(C)C)c(C)o2)cc1` (stereo not given), with -10.1% (inactive).
Then `O=C(O)COc1ccc(N2C(=O)c3c(Cl)c(Cl)c(Cl)c(Cl)c3C2=O)cc1`, with 2.1% (inactive); and `COc1cccc2c(Cl)cc(C)nc12`, with -2.4% (inactive).
On to `CCOc1ccccc1C=Nc1ccc(O)cc1`, for which the inhibition is 116% (active).
Then `O=C(Nc1cccc2c1CCCC2)c1ccc(Br)cc1`, with 2.6% (inactive).
Then `Cc1ccc(C)n1-c1cc(C(=O)O)cc(C(=O)O)c1`, with 32.5% (inactive); and `O=C(CCCn1c(=O)c2sccc2n(Cc2ccc(F)cc2)c1=O)NCc1ccco1`, with -8.3% (inactive).
Then `CN1C(=O)/C(=C\c2cc(Br)ccc2OCc2ccccc2)SC1=S`, with 2.6% (inactive).
`O=C(Nc1cccc(-c2nc3ccccc3[nH]2)c1)c1ccco1`: the inhibition is 3.5% (inactive).
With `COc1ccc(S(=O)(=O)N=C2C=CC(=NS(=O)(=O)c3ccc(OC)cc3)C=C2)cc1`, the inhibition is 1.8% (inactive).
As to `O=C(Nc1ccc(Nc2ccccc2)cc1)c1cccc(F)c1`, the inhibition is -0.3% (inactive).
Then `O=C(c1cn(-c2ccccc2)nc1-c1ccc(F)cc1)N1CCOCC1`, with -13.6% (inactive).
Consider `CCOC(=O)C1=C(C)NC2=C(C(=O)CCC2)C1c1ccc(OCc2cccc(F)c2)c(OC)c1` (stereo not given), for which the inhibition was 2.1% (inactive).
Then `CN(C)c1ccc(/C=C/C=C/c2cc[n+](CCCS(=O)(=O)[O-])cc2)cc1`, with 5% (inactive).
Then `COc1ccc(Cl)cc1NC(=O)c1cc2nc(-c3ccccc3)cc(C)n2n1`, with 63.8% (active); and `N#Cc1c(N2CCCCC2)nc(N2CCCCC2)c2c1CCN(Cc1ccccc1)C2`, with 3.8% (inactive).
Then `CCOc1ccc(NC(=O)c2cccc(F)c2)cc1`, with 4.1% (inactive).
Regarding `O=[N+]([O-])c1ccc(OCCCCCN2CCCCC2)cc1`, the inhibition is 0.4% (inactive).
Then `COc1ccc(/C=C2\NC(=O)c3ccccc3C2=O)cc1`, with 121% (active); and `Cc1cccc(C=Nc2ccccc2O)c1O`, with -0.6% (inactive).
Then `CCOC(=O)c1sc2ncn(C(C)C(=O)OCC)c(=O)c2c1C` (stereo not given), with 0.5% (inactive).
Then `Oc1ccc(C=Nc2ccc(O)cc2)cc1`, with 51% (active); and `CCOC(=O)c1c(C)n(C)c2ccc(OC(C)C(=O)OC)cc12` (stereo not given), with -3.4% (inactive); and `Cc1ccc(-c2nc(NC(=O)CSc3nnc4scc(-c5ccccc5)n34)ns2)cc1`, with 12.3% (inactive).
With `O=C1c2ccccc2-c2onc3ccc(NCc4ccco4)c1c23`, the inhibition was -14.4% (inactive).
Then `Cc1ccc(C)n1Cc1ccc(C(=O)O)cc1`, with 85.4% (active) and -2.3% (inactive); and `CN1C(=O)NC(=O)/C(=C/c2ccc(-c3ccc(Cl)cc3)o2)C1=O`, with 39.8% (inactive); and `Cc1nn(-c2ccccc2)c(C)c1Sc1ccc(Br)cc1`, with 0.2% (inactive).
Then `O=C1C(=O)c2ccccc2C(O)=C1c1ccc([N+](=O)[O-])cc1`, with -1.5% (inactive); and `Cc1c(Cl)cccc1N=C1NC(=O)/C(=C/c2ccc(O)c([N+](=O)[O-])c2)S1`, with 18.5% (inactive); and `O=C(O)C1Nc2c(Cl)cc(Cl)cc2C2C=CCC12` (stereo not given), with 98.5% (active).
Then `COc1ccc(NC(=O)CN(c2ccc(C)cc2)S(=O)(=O)c2ccc(SC)cc2)cc1OC`, with 0.5% (inactive).
Take `COc1ccc2c(c1)C1C=CCC1C(C(=O)O)N2` (stereo not given): the inhibition was 23.5% (inactive).
Then `CN(C(=S)Nc1ccccc1)c1ccccc1`, with 50.8% (active); and `COc1ccc(C2C(C(=O)OC(C)C)=C(C)N=c3s/c(=C/c4c[nH]c5ccccc45)c(=O)n32)cc1` (stereo not given), with 3.4% (inactive).
Take `CCn1c(SCC(=O)N/N=C/C=C/c2ccccc2)nc2ccccc21`: the inhibition is 1.5% (inactive).
Then `COc1ccc(C2NC(=S)NC(C)=C2C(=O)Nc2ccccc2)c(OC)c1` (stereo not given), with 1.7% (inactive).
Then `Oc1c(Br)cc(Br)cc1/C=N/c1ncn[nH]1`, with 5.8% (inactive); and `CCOC(=O)c1sc2ncn(C(CC)C(=O)OC)c(=O)c2c1C` (stereo not given), with -9.8% (inactive); and `Cc1c(N2C(=O)c3cccc([N+](=O)[O-])c3C2=O)c(=O)n(-c2ccccc2)n1C`, with 1.8% (inactive).
In the case of `O=C1NC(=S)N(c2cccc(Cl)c2)C(=O)/C1=C\c1ccc(N2CCCC2)cc1`, the inhibition was 19.3% (inactive).
On to `O=C(O)c1cccc(N2C(=O)c3ccc4c5c(ccc(c35)C2=O)CC4)c1`, for which the inhibition is 71.8% (active).
Then `COc1cc(/C=C2\NC(=S)NC2=O)c([N+](=O)[O-])cc1OC`, with 13.3% (inactive); and `CCOC(=O)c1c(NC(=S)NCc2ccccc2)sc2c1CCC2`, with 0% (inactive).
As to `CCOc1cc(C(=O)Nc2ccc(Br)cc2F)cc(OCC)c1OCC`, the inhibition is 5.8% (inactive).
Then `CC1(C)CC(=O)C2=C(C1)OC1=C(C(=O)CC(C)(C)C1)C2c1ccc(-c2nnc(N)s2)cc1`, with 5.6% (inactive); and `O=S(=O)(c1cc(Cl)cc(Cl)c1O)c1cc(Cl)cc(Cl)c1O`, with -3.1% (inactive); and `CC(C)c1ccc(N2C(=O)NC(=O)/C(=C/c3ccc(Br)o3)C2=O)cc1`, with 58.6% (active).
As for `O=C(c1cc2ccccc2oc1=O)N1CCCN(C(=O)c2cc3ccccc3oc2=O)CC1`, the inhibition was 3.4% (inactive).
Then `C/C(O)=C\C(N)=N/c1nc(C)cc(C)n1`, with 2.7% (inactive).
For `C=CCn1c(NC(=O)c2ccccc2)c(C#N)c2nc3ccccc3nc21`, the inhibition is 23.5% (inactive).
Then `CCn1cc(C(=O)NC2CCCCCC2)c(=O)c2cc(S(=O)(=O)N3CCCCC3)ccc21`, with 3.2% (inactive); and `CCOc1cccc(/C=N\NC(=O)Cc2cccn2C)c1O`, with 2.2% (inactive).
Then `CSc1nc(NCCOCCO)c2sc3nc(-c4ccco4)c4c(c3c2n1)CCC4`, with -0.3% (inactive); and `CCNc1ccc2noc3c2c1C(=O)c1ccccc1-3`, with 4.2% (inactive); and `COc1cc2c(C#N)c(N3CCCCC3)nc(N)c2c(N)n1`, with 8% (inactive).
Then `CC(=O)N(C1=C(Cl)C(=O)c2ccccc2C1=O)c1ccc(Cl)cc1`, with 13.9% (inactive); and `CCOC(=O)c1c2c(n(Cc3ccccc3)c1C)C(=O)C(=O)c1ccc(Br)cc1-2`, with 34% (inactive); and `O=C(NCCN1CCOCC1)c1cccc(S(=O)(=O)N2CCCCCC2)c1`, with -10.5% (inactive).
In the case of `O=C(O)/C=C/C(=O)Nc1ccc(NC(=O)c2ccccc2)c(Cl)c1`, the inhibition is 1.5% (inactive).
In the case of `Cc1ccc2[nH]c(C)c(CC(=O)N/N=C/c3cccnc3)c2c1`, the inhibition is -2% (inactive).

Source of the values: PubChem BioAssay AID425 (Sanford-Burnham Center for Chemical Genomics, 2006).
